# High-throughput results deposited in PubChem by National Center for Advancing Translational Sciences (NCATS).
# Pf growth 48h – Primary qHTS for delayed death inhibitors of the malarial parasite plastid, 48 hour incubation. Potency, µM (series often up to 28.7 µM), for inactives: at the top dose activity change, negative = inhibition, hits mostly inhibitors. 310,000 compounds, 5.9% hits. P. falciparum luciferase growth in erythrocytes, 48 h; further: potency means the concentration at half of the fitted maximal effect; on the % scale 0 is the no-effect control and ±100 the full control effect
#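 Luciferase-expressing parasites in RBCs, 2% Hct / 0.1% parasitemia final; RPMI 1640 + 0.5% Albumax; 37 C, 5% CO2, one generation; luminescence read-out, lower signal = inhibition.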
# SARS PLpro yeast – qHTS of Yeast-based Assay for SARS-CoV PLP | Potency, µM (doses to about 32.9 µM), for the others: at the top dose activity, positive = growth rescue, hits mostly activators | S. cerevisiae expressing SARS-CoV PLpro, growth rescue | 330,000 compounds, 0.19% hits; calls by dose curve; further: potency means the concentration at half of the fitted maximal effect; 0% is about no effect; nearly all actives have a fitted effect of over 55% in size
# Pf growth 96h – Primary qHTS for delayed death inhibitors of the malarial parasite plastid, 96 hour incubation. AID 504834, 2011. 320,000 compounds, 6.9% hits. Potency, µM (doses to about 28.7 µM), without a hit: at the top dose activity change, negative = inhibition, most hits filed as inhibitors. P. falciparum luciferase reporter growth, 96 h; further: potency means the concentration at half of the fitted maximal effect; on the % scale 0 is the no-effect control and ±100 the full control effect
#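 Cell-based qHTS: luciferase-tagged P. falciparum in erythrocytes (2% hematocrit, 0.05% parasitemia final) incubated with compounds for 96 hours, 37 C, 5% CO2; luciferase detection reagent then added and luminescence measured.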
# NS1 function inh – qHTS Assay for Inhibitors of Influenza NS1 Protein Function | Potency, µM (doses to about 46.1 µM), for inactives: at the top dose activity, positive = more growth | 270,000 compounds, 0.4% hits | AID 2326, 2010; calls by dose curve; further: potency means the concentration at half of the fitted maximal effect; actives are rising curves; nearly all actives have a fitted effect of over 50% in size
#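 Compounds were scored for reversing the slow growth caused by influenza A NS1 in S. cerevisiae, measured by optical density at 600 nm. Assay medium contained 2% galactose at pH 6.0; NS1-free yeast of the same strain were the positive control.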
# Cycloheximide cs – Cycloheximide Counterscreen for Small Molecule Inhibitors of Shiga Toxin | cell reporter, cycloheximide protein synthesis inhibition counterscreen | max response, % | 300,000 compounds, 12% hits | AID 2314, 2010; in the data active means max response mostly above about 13%, no sharp cut-off; inactive means mostly below about 14%; further: read at 38.3 µM for the half of the compounds with a filed dose; 0% is about no effect
# Shiga inhibitor – A qHTS for Small Molecule Inhibitors of Shiga Toxin; Vero cells, Shiga toxin protein synthesis inhibition reporter; inhibition, % at 38.7 µM; 290,000 compounds, 9.2% hits; in the data active means inhibition mostly above about 28%, no sharp cut-off; inactive means mostly below about 43%; further: 0% is about no effect
# * = called active by the depositor; ? = inconclusive; · = no result given; [ ] = remark or other dose. Shown are actives, neighbours in structure and some others; about 21% of the full set was active somewhere. Unless noted, the call rests on the fitted dose curve; in most records, active means well fitted inhibition curve with a large enough effect; inconclusive means small, poorly fitted or top-dose-only effect, or another doubt; inactive means no such curve, though single readings can be large or run the other way.
SMILES,Pf growth 48h,SARS PLpro yeast,Pf growth 96h,NS1 function inh,Cycloheximide cs,Shiga inhibitor
O=C(CSc1ccccc1)N1CCCC(N2CCN(c3ccccc3)CC2)C1 (stereo not drawn),6%,0%,?,-3%,11,-6
CC(C)CCC(CC(C)O)c1n[nH]c(=S)n1-c1ccccc1 (stereo not drawn),-1%,0%,2.3µM*,-4%,9,-9
Cc1ccc(C(=O)NCc2ccc(N3CCN(C)CC3)cc2)cc1C,6%,-4%,-8%,2%,16,20
CC(C)OC(=O)Cn1c(=O)oc2ccccc21,·,-10%,2.3µM*,0%,-2,-1
O=C(NCc1ccco1)c1cc2ccccc2o1,19%,-6%,6%,-56%,11,92
O=C(Nc1ccccc1)c1cccc(N2C(=O)C3C4C=CC(C4)C3C2=O)c1 (stereo not drawn),-2%,-3%,?,-13%,19*,29
O=C(O)[C@@H](Br)[C@H](Br)C(=O)O,·,·,·,-8%,·,·
O=C(N1CCCCC1)N1CCC(c2nc3ccccc3[nH]2)CC1,-1%,2%,3%,0%,-4,-7
Cc1cc(C(=S)N2CCOCC2)c(C)n1-c1ccc(F)cc1,?,1%,-4%,10%,8,5
O=C(Nc1ccc(N2CCOCC2)c(F)c1)c1ccncc1,20%,0%,27%,2%,18*,61*
COc1ccc(NCC(=O)N/N=C2\CCCC(C)C2)cc1 (stereo not drawn),-17%,-6%,22%,5%,0,4
Cc1c(C(=O)Nc2ccc3c(c2)OCO3)sc2ncn(CC(=O)N3CC(C)CC(C)C3)c(=O)c12 (stereo not drawn),·,0%,?,0%,-2,-15
COc1ccc(-c2nc(CSCC(=O)NCC3CCCO3)c(C)o2)cc1OC (stereo not drawn),58%,-1%,15µM*,-5%,1,-11
CCN(Cc1cnn(C)c1)C(=O)c1cc(COc2cc(C)c(Cl)c(C)c2)on1,-4%,-5%,-25%,12%,24*,22
COc1ccc(S(=O)(=O)N2CCC(C(=O)NCC3CCCO3)CC2)cc1C (stereo not drawn),13%,9%,33%,8%,-2,-5
CCCCOC(=O)c1ccc(NC(=O)c2cnccn2)cc1,26%,-5%,-4%,-10%,18,10
O=C1COc2ccc(-c3csc(NCC4CCCO4)n3)cc2N1 (stereo not drawn),·,2%,15µM*,9%,-2,-7
COc1ccccc1CNC(=O)CN1C(=O)COc2ccc(S(=O)(=O)NC3CCCC3)cc21,18%,-2%,37%,4%,21*,-10
CC1CCN(S(=O)(=O)c2ccc(C(=O)Nc3ccccc3-c3nc4ccccc4[nH]3)cc2)CC1,4.1µM*,15%,7.4µM*,-5%,-7,-7
CN(C(=O)c1cc([N+](=O)[O-])ccc1NCc1cccnc1)c1ccccc1,-18%,-2%,?,4%,-2,4
Fc1ccccc1/C=N/NC(=S)Nc1ccc(Cl)cc1Cl,-2%,5%,-34%,15%,13,10
O=C(OCC(=O)c1ccc[nH]1)c1ccccc1,411%,-1%,412%,·,47*,118*
COc1ccc(OC)c(C(C)NC(=O)c2ccco2)c1 (stereo not drawn),-2%,-2%,-16%,-7%,-2,-10
NS(=O)(=O)c1ccc(NCC2COc3ccccc3O2)c([N+](=O)[O-])c1 (stereo not drawn),23%,3%,39%,7%,16*,63
CCc1ccccc1Nc1nn2c(=O)c3ccc(C(=O)NCc4ccccn4)cc3nc2s1,?,-1%,?,3%,-3,-8
SMILES,Pf growth 48h,SARS PLpro yeast,Pf growth 96h,NS1 function inh,Cycloheximide cs,Shiga inhibitor
N#C/C(=N\Nc1ccc(Cl)cc1)C(=N)N1CCCCCC1,351%,-2%,0%,·,43*,145*
COc1cccc2cc(C(=O)Nc3ccc(S(=O)(=O)NCC4CCCO4)cc3)c(=O)oc12 (stereo not drawn),2.1µM*,1%,60%,-1%,-2,-3
CCOc1ccc(C(=O)/C=C/Nc2ccc(S(=O)(=O)Nc3onc(C)c3C)cc2)cc1,37%,-6%,2%,-38%,20*,85*
O=S(=O)(C(=CNc1ccccc1)S(=O)(=O)c1ccccc1)c1ccccc1,-7%,-24%,10µM*,6%,-2,-5
O=C(CCCc1ccccc1)N1CCN(c2ccc([N+](=O)[O-])cc2)CC1,12%,-5%,0%,-12%,-1,27
COC(=O)C1CCN(C(=O)C2CCC(=O)N(CCc3cccc(F)c3)C2)CC1 (stereo not drawn),1%,?,?,4%,13,4
CN(C)S(=O)(=O)N1CCc2ccc(NC(=O)c3ccccc3Cl)cc2C1,5%,3%,5.9µM*,-12%,11*,14
CC(=O)c1ccc(S(=O)(=O)NCCC(=O)NC2CCN(Cc3ccccc3)CC2)cc1,·,-27%,·,·,·,·
CC(C)CNc1oc(-c2ccco2)nc1C#N,-5%,-11%,-17%,-13%,8,9
Cc1cc(C)c(S(=O)(=O)N2CCN(C(=O)CCOc3ccccc3C)CC2)c(C)c1,13µM*,0%,?,·,·,·
COc1ccc2cc1Oc1ccc(cc1)C[C@H]1c3c(cc4c(c3Oc3cc5c(cc3OC)CCN(C)[C@@H]5C2)OCO4)CCN1C,1.9µM*,4%,1.5µM*,-3%,2,3
O=C(Nc1nc(-c2ccc(-c3ccccc3)cc2)cs1)c1cc([N+](=O)[O-])ccc1N1CCOCC1,0%,0%,19%,11%,-4,30
CCCSc1cc(=O)n(-c2ccc(F)cc2)nc1C(=O)OCC,5%,-2%,-18%,-4%,-4,-19
CC[C@H](NC(C)C)[C@H](O)c1ccc(O)c(O)c1,?,·,13µM*,·,·,·
Cc1cc(N(CCO)CCO)ccc1N=Nc1cc(F)ccc1F,38%,-15%,42%,·,41*,118*
Cc1nc2ccccc2nc1N/N=C/c1ccc(O)cc1,27%,-3%,41%,-4%,40*,53*
Cc1ccccc1NC(=O)Cn1c(=O)oc2ccccc21,5%,1%,4.1µM*,7%,-1,-7
COc1ccc(CC(=O)Nc2ccc3nc(C)sc3c2)cc1OC,-4%,-12%,8%,2%,2,-1
Cc1cc(NC(=O)CSc2nc3ccsc3c(=O)n2CCCCC(=O)O)no1,12%,-1%,4.7µM*,14%,-7,6
COc1ccc2cc(CO)c(Cl)nc2c1,1%,-2%,-11%,·,14,2
Cc1ccc(C(=O)NCC(=O)NCCCc2ccccc2)s1,?,12%,67%,?,24,28
CC(C)CNc1oc(-c2ccccc2Cl)nc1C#N,45%,-2%,20%,-45%,14*,29*
COc1ccccc1NC(=O)CSc1nnc(C)s1,12%,7%,0%,3%,-3,-4
O=C(Cc1cccs1)NNC(=O)c1ccc(F)cc1,15%,17%,-13%,10%,-3,-12
